Assay outcomes as filed in PubChem BioAssay.
PfHsp90 yeast 2 – growth inhibition of yeast expressing Plasmodium Hsp90; AID 504621; actives 0.32% (n = 310,000); S. cerevisiae expressing PfHsp90, BacTiter-Glo ATP, 48 h; yeast lacking PDR1 and PDR3 efflux regulators; inhibition, % at 9.4 µM;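 active = every replicate shows inhibition above about 80%, whatever the replicate mean, limit read from the data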;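 also: 0% = DMSO neutral controls and 100% = 20 µM radicicol positive controls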
NLRP3 yeast inh – inhibitors of NALP3 inflammasome in yeast; Yeast reconstituted NLRP3/ASC/caspase-1, beta-gal luminescence, 24 h; inhibition, % at 10 µM; actives 0.39% (n = 330,000);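 active = inhibition of 50% or more; inactive = inhibition below 50%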;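 also: plate controls were induced DMSO wells for no effect and uninduced yeast grown without galactose for full effect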
TIM10 inh – growth inhibitors of TIM10 yeast strain; actives 1.4% (n = 330,000); S. cerevisiae TIM10 strain growth, BacTiter-Glo luminescence, 24 h; inhibition, % at 10 µM;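 active = inhibition of 40% or more at the single tested concentration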;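 also: wild-type TIM10 isogenic control strain grown at permissive 25 °C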
tim23-1 inh – inhibits growth of tim23-1 mutant yeast; S. cerevisiae tim23-1 growth, BacTiter-Glo luminescence, 24 h; actives 1.3% (n = 330,000); inhibition, % at 20 µM;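 active = growth inhibition of the mutant yeast at or above 50%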;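 also: temperature-sensitive mutant grown at 25 °C; plate controls were DMSO-treated mutant yeast for no effect and medium wells lacking yeast for full effect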
tim10-1 inh – growth inhibitors of tim10-1 mutant yeast. S. cerevisiae tim10-1 ts strain growth, BacTiter-Glo, 24 h. inhibition, % at 20 µM. AID 463190. actives 2.2% (n = 330,000);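 active = inhibition of at least 40%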;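 also: mutant grown at 25 °C; 0% = DMSO wells with yeast and 100% = wells holding no yeast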
NALP1 inh – NALP1 inhibition; inhibition, % at 10 µM; S. cerevisiae NALP1/ASC/caspase-1 growth, X-gal OD620, 72 h; actives 0.61% (n = 280,000); in the data active = inhibition mostly above about 24%, no sharp cut-off; inactive = mostly below about 32%
tim10 confirm – confirmation of TIM10 yeast growth inhibitors; shares compounds with TIM10 inh; S. cerevisiae tim10 strain growth, BacTiter-Glo luminescence, 24 h; actives 63% (n = 4,600); inhibition, % at 10 µM;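 active = inhibition of yeast growth at or above a set limit in either of two replicates at 10 µM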;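 also: this counterscreen used the strain with wild-type TIM10; 0% = yeast with DMSO and 100% = medium wells lacking yeast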
* marks the source's active call; other numbers are inactive results. Compounds with a hit are over-represented: about 4.2% of the library has one in this group of screens.

Screening CC(=O)N(c1ccccc1C)C1CCCC1 returned PfHsp90 yeast 2 -1, NLRP3 yeast inh -45, TIM10 inh -1, tim23-1 inh 7, tim10-1 inh 22 and NALP1 inh 8.
Screening COc1ccc(CNc2nc(Cl)c(C#N)s2)cc1 returned PfHsp90 yeast 2 -4, NLRP3 yeast inh 24, TIM10 inh 18, tim23-1 inh 35, tim10-1 inh 39 and NALP1 inh 9.
Screening COCCNC(=S)N/N=C/c1c2ccccc2cc2ccccc12 returned PfHsp90 yeast 2 -34, NLRP3 yeast inh 18, TIM10 inh 41*, tim23-1 inh 35, tim10-1 inh 28, NALP1 inh -11 and tim10 confirm 37*.
For Cc1[nH]c2ccccc2c1C(C#N)(C#N)C1C(=O)c2ccccc2C1=O the results were PfHsp90 yeast 2 1, NLRP3 yeast inh 28, TIM10 inh 63*, tim23-1 inh 36, tim10-1 inh 1, NALP1 inh 3 and tim10 confirm 78*.
`Oc1[nH]c2ccccc2c1N=Nc1ccc(C(F)(F)F)cn1` gave PfHsp90 yeast 2 11, NLRP3 yeast inh 37, TIM10 inh 53*, tim23-1 inh 25, tim10-1 inh 26, NALP1 inh 8 and tim10 confirm 29.
`Cc1ccc(S(=O)(=O)NC2CCCc3ccccc32)cc1C` (stereo not given) gave PfHsp90 yeast 2 3, NLRP3 yeast inh 9, TIM10 inh 45*, tim23-1 inh 12, tim10-1 inh 35, NALP1 inh 13 and tim10 confirm -4.
Screening O=S(=O)(/N=C(/Nc1cccc2ccccc12)c1ccccc1)c1cccs1 returned PfHsp90 yeast 2 -7, NLRP3 yeast inh -29, TIM10 inh 43*, tim23-1 inh 30, tim10-1 inh 24, NALP1 inh 19 and tim10 confirm 23.
For O=C(N/N=C/c1ccc([N+](=O)[O-])o1)c1sc2ccccc2c1Cl the results were PfHsp90 yeast 2 104*, NLRP3 yeast inh 10, TIM10 inh 69*, tim23-1 inh 47, tim10-1 inh 25 and tim10 confirm 65*.
CCC(C(=O)Nc1cc(C)nn1-c1nc(C)cc(C)n1)c1ccccc1 (stereo not given) was read as PfHsp90 yeast 2 9, NLRP3 yeast inh 16, TIM10 inh 44*, tim23-1 inh 16, tim10-1 inh 26, NALP1 inh 14 and tim10 confirm -1.
`CSc1ccccc1NC(=O)CSc1nnc(COc2ccccc2)o1` gave PfHsp90 yeast 2 -68, NLRP3 yeast inh 21, TIM10 inh -15, tim23-1 inh -2, tim10-1 inh -7 and NALP1 inh 15.
For CCCCCCCCCCS(=O)(=O)N/N=C/c1ccccc1OC the results were PfHsp90 yeast 2 3, NLRP3 yeast inh 6, TIM10 inh 1, tim23-1 inh 20, tim10-1 inh 14 and NALP1 inh 18.
`Cc1ccc(N=C(N)N=C(N)N)cc1` gave PfHsp90 yeast 2 11, NLRP3 yeast inh -17, TIM10 inh -15, tim23-1 inh -3 and tim10-1 inh -15.
For Clc1ccc(CN2C3=NCCCN3c3ccccc32)cc1Cl the results were PfHsp90 yeast 2 14, NLRP3 yeast inh 22, TIM10 inh 3, tim23-1 inh 9, tim10-1 inh 2 and NALP1 inh 13.
`CC(C)(C)c1ccc(/C=C(\c2nc3ccccc3[nH]2)S(=O)(=O)c2ccccc2)cc1` gave PfHsp90 yeast 2 -9, NLRP3 yeast inh 27, TIM10 inh 47*, tim23-1 inh 46, tim10-1 inh 26 and tim10 confirm 33*.
For O=C(NC(=S)NCCC1=CCCCC1)c1cccnc1 the results were PfHsp90 yeast 2 4, NLRP3 yeast inh -37, TIM10 inh 54*, tim23-1 inh 43, tim10-1 inh 39, NALP1 inh -9 and tim10 confirm 48*.
Cn1c(=O)c2ccccc2n(Cc2cccc(F)c2)c1=O was read as PfHsp90 yeast 2 -2, NLRP3 yeast inh 20, TIM10 inh 5, tim23-1 inh 19, tim10-1 inh 6 and NALP1 inh -14.
For O=S(=O)(c1ccccc1)c1cnc2ccccc2c1 the results were PfHsp90 yeast 2 -2, NLRP3 yeast inh 46, TIM10 inh -3, tim23-1 inh 10 and tim10-1 inh 11.
`COC(=O)c1ccc(COc2ccccc2/C=C(\C#N)C(=O)Nc2ccc(C)cc2C)cc1` gave PfHsp90 yeast 2 -2, NLRP3 yeast inh 18, TIM10 inh 12, tim23-1 inh 4, tim10-1 inh 19 and NALP1 inh 18.
Screening COc1cccc(C(=O)NC2CC(C)(C)NC(C)(C)C2)c1OC returned PfHsp90 yeast 2 1, NLRP3 yeast inh 14, TIM10 inh 61*, tim23-1 inh 5, tim10-1 inh -5, NALP1 inh 9 and tim10 confirm 12.
Screening CCOc1cc(/C=C2\SC(=NC)N(C)C2=O)c(Br)cc1OC(C)=O returned PfHsp90 yeast 2 -8, NLRP3 yeast inh -32, TIM10 inh 82*, tim23-1 inh 29, tim10-1 inh 34, NALP1 inh -24 and tim10 confirm 29.
CCn1cnc2c([N+](=O)[O-])c(NS(=O)(=O)c3ccc(C)cc3)ccc21 was read as PfHsp90 yeast 2 -34, NLRP3 yeast inh 11, TIM10 inh 2, tim23-1 inh 7 and tim10-1 inh -26.
`Cc1ccc(N2C(=O)c3cccc4c(Oc5ccccc5[N+](=O)[O-])ccc(c34)C2=O)c(C)c1` gave PfHsp90 yeast 2 7, NLRP3 yeast inh 15, TIM10 inh 15, tim23-1 inh 19, tim10-1 inh 7 and NALP1 inh 19.
`Cc1cc(C(=O)N/N=C/c2ccc([N+](=O)[O-])o2)c(C)o1` gave PfHsp90 yeast 2 -11, NLRP3 yeast inh -11, TIM10 inh 41*, tim23-1 inh 24, tim10-1 inh 24, NALP1 inh 5 and tim10 confirm 25.
`CN(C)S(=O)(=O)c1cccc2c1C(=O)c1ccccc1C2=O` gave PfHsp90 yeast 2 1, NLRP3 yeast inh 3, TIM10 inh -3, tim23-1 inh 17, tim10-1 inh 32 and NALP1 inh 51.
`S=C(NCCCc1ccccc1)Nc1ccccc1` gave PfHsp90 yeast 2 -26, NLRP3 yeast inh 14, TIM10 inh 23, tim23-1 inh 47, tim10-1 inh 29 and NALP1 inh 3.
For Cc1cc(C(=O)NC2CC(C)(C)Cc3c2cnn3-c2cccc(F)c2)nn1C (stereo not given) the results were PfHsp90 yeast 2 2, NLRP3 yeast inh -2, TIM10 inh -9, tim23-1 inh 11, tim10-1 inh 3 and NALP1 inh -9.
Screening CC(C)(C)OC(=O)N[C@@H](Cc1ccccc1)c1nnc(SCC(=O)O)o1 returned PfHsp90 yeast 2 -24, NLRP3 yeast inh 0, TIM10 inh -1, tim23-1 inh 12, tim10-1 inh 0 and NALP1 inh -24.
